# Source: PubChem BioAssay
# Activity calls are given as the source filed them.
# Tests used:
# [1] = test system: Plasmodium falciparum Sir2 (PF13_0152, Sir2A); assay: Plasmodium falciparum Sir2A binding compounds – biochemical, small-molecule microarray, 635 nm fluorescence, primary screen (AID 1098); conditions: fluorescence 635 nm, higher = more signal;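 also: score merges spot fluorescence intensity with its signal-to-noise ratio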
# [2] = probe aDKK1 binding to arrayed compounds – biochemical, biotinylated probe, 635/667 nm fluorescence, primary screen (AID 1099); conditions: small-molecule microarray, higher = more signal;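 also: score merges 667nm spot fluorescence with signal to noise across triplicate slides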
# [3] = probe aCHRDL2 binding to arrayed compounds – biochemical, biotinylated probe, 635/667 nm fluorescence, primary screen (AID 1100); conditions: small-molecule microarray, higher = more signal
# [4] = change in splice reporter luminescence, either direction, cell-based, HEK293, spliceosome inhibition project, primary screen (AID 1101); conditions: HEK293 splicing luciferase reporter, 24 h, higher = more signal, called active from +8 up or from −8 down;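 also: HEK293 cells carrying a splicing-competent luciferase reporter gene; test concentration not given here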
# [5] = molecular target: Fibroblast growth factor 10 (Homo sapiens) (UniProt O15520); assay: compounds binding fibroblast growth factor 10 – biochemical, small-molecule microarray, 635 nm fluorescence, primary screen (AID 1102); conditions: FGF10 binding, fluorescence 635 nm, higher = more signal
# [6] = test system: glycogen synthase kinase-3 (GSK3A per assay name; protocol says GSK3B); assay: compounds binding glycogen synthase kinase-3 – biochemical, small-molecule microarray, 635 nm fluorescence, GSK3A, primary screen (AID 1103); conditions: fluorescence 635 nm, higher = more signal; also: the record names both GSK3A and GSK3B
# [7] = molecular target: Epidermal growth factor receptor (Homo sapiens) (UniProt P00533); assay: compounds binding epidermal growth factor receptor – biochemical, small-molecule microarray, 635 nm fluorescence, primary screen (AID 1104); conditions: EGFR binding, higher = more signal;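 also: score merges 667 nm emission intensity with spot signal to noise over triplicate slides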
# [8] = molecular target: Follistatin-related protein 3 (Homo sapiens) (UniProt O95633); assay: compounds binding follistatin-related protein 3 – biochemical, small-molecule microarray, 635 nm fluorescence, primary screen (AID 1105); conditions: FSTL3 binding, higher = more signal;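 also: score merges emission near 667 nm and signal to noise per printed spot across three slides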
# [9] = molecular target: Dickkopf-related protein 1 (Homo sapiens) (UniProt O94907); assay: small molecules binding DKK1 protein – biochemical, small-molecule microarray, 635 nm fluorescence scan, primary screen (AID 1106); conditions: higher = more signal;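 also: score merges emission near 667 nm with signal to noise over three replicate slides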
# [10] = test system: Inhibin beta A chain (activin A); assay: small molecules binding activin A – biochemical, small-molecule microarray, 635 nm fluorescence scan, primary screen (AID 1107); conditions: INHBA, higher = more signal;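 also: mouse activin A protein probed at 4.33 µg/mL on printed slides; score merges bound-protein fluorescence near 667 nm with spot signal-to-noise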
# [11] = test system: Human papillomavirus type 1a protein E7 (residues 44-93); assay: small molecules binding HPV E7 44-93 – biochemical, small-molecule microarray, residues 44-93, 635 nm fluorescence, primary screen (AID 1108); conditions: fluorescence 635 nm, higher = more signal;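 also: E7 fragment applied at 1 µg/mL in TBST for 1 h at 4 C; score combines spot fluorescence with its signal to noise ratio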
# [12] = hepatitis C replication reporter changes, two-sided – Huh7 cells, luciferase reporter, HCV replication inhibitor project, primary screen (AID 1109); conditions: Huh7 HCV replicon luciferase reporter, 48 h; higher = more signal;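 also: huh7 hepatoma cells harbouring a luciferase neomycin HCV replicon reporter; luciferase luminescence as measure of HCV replicon replication; test concentration not given here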
# [13] = molecular target: Left-right determination factor 2 (Homo sapiens) (UniProt O00292); assay: small molecules binding LEFTY2 protein – biochemical, small-molecule microarray, 635 nm fluorescence scan, primary screen (AID 1110); conditions: higher = more signal
# [14] = molecular target: Calmodulin-1 (Homo sapiens) (UniProt P0DP23); assay: small molecules binding calmodulin-1 with EGTA – biochemical, small-molecule microarray, Cy5-labelled CALM1, profiling panel (AID 1111); conditions: Cy5-CALM1 binding fluorescence, higher = more signal;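 also: labelled calmodulin applied in Tris saline Tween buffer holding calcium plus EGTA and DTT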
# [15] = molecular target: Calmodulin-1 (Homo sapiens) (UniProt P0DP23); assay: small molecules binding Ca-loaded calmodulin-1 – biochemical, small-molecule microarray, Cy5-labelled CALM1, plus calcium, artefact control for SMM control-protein annotation, profiling panel (AID 1112); conditions: Cy5-CALM1 binding fluorescence, higher = more signal;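 also: score merges spot fluorescence with signal to noise from triplicate slides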
# [16] = probe aWnt5a binding to arrayed compounds – biochemical, biotinylated probe, 635/667 nm fluorescence, primary screen (AID 1113); conditions: small-molecule microarray, higher = more signal;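 also: score merges 667 nm fluorescence intensity with signal-to-noise per printed feature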
# [17] = probe aShh binding to arrayed compounds – biochemical, biotinylated probe, 635/667 nm fluorescence, primary screen (AID 1114); conditions: small-molecule microarray, higher = more signal;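 also: probe is biotin-labelled aShh protein from a stem cell growth factor screen; measures binding of labelled protein to compounds printed on the slide; score merges feature fluorescence at 667 nm with signal-to-noise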
# [18] = probe aNog binding to arrayed compounds – biochemical, biotinylated probe, 635/667 nm fluorescence, primary screen (AID 1115); conditions: small-molecule microarray, higher = more signal;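 also: probe is biotinylated aNog protein used at 0.15 µg/mL for 1 h at 4 C; z-score combines 667 nm fluorescence of each spot with its signal to noise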
# [19] = molecular target: Torsin-1A-interacting protein 1 (Homo sapiens) (UniProt Q5JTV8); assay: compound microarray binding of lysate hLAP1 – cell lysate, small-molecule microarray, COS7 lysate, 635/667 nm fluorescence, primary screen (AID 1116); conditions: 635 nm fluorescence, higher = more signal
# [20] = molecular target: Alpha-bungarotoxin (Bungarus multicinctus) (UniProt P60615); assay: compounds binding labelled alpha-BTX control protein – biochemical, small-molecule microarray, Alexa647 label, 635/667 nm fluorescence, artefact control for SMM control protein annotation, profiling panel (AID 1117); conditions: alpha-BTX-A647 binding fluorescence, higher = more signal
# Alpha-bungarotoxin (Bungarus multicinctus), sequence (P60615 whole entry, looked up): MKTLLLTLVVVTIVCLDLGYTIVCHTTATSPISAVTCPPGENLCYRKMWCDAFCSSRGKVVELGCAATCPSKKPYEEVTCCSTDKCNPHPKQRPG
# Left-right determination factor 2 (Homo sapiens), sequence (O00292 whole entry, looked up): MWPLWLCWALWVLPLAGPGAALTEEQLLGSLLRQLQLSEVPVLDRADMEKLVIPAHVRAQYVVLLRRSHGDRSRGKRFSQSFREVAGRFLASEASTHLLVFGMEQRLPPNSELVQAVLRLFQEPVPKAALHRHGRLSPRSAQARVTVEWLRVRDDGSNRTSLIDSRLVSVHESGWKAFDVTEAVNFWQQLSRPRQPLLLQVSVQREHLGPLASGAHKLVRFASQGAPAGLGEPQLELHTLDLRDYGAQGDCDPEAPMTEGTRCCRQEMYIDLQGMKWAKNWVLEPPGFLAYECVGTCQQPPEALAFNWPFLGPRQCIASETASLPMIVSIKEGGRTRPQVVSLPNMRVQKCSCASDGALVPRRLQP
# Dickkopf-related protein 1 (Homo sapiens), sequence (O94907 whole entry, looked up): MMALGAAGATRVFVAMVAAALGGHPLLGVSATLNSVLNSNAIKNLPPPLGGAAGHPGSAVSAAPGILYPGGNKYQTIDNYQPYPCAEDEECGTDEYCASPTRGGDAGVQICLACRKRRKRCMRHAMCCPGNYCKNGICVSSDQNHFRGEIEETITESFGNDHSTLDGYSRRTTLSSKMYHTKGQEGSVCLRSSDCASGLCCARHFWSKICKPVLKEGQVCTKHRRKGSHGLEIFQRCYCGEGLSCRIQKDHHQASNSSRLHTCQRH
# Fibroblast growth factor 10 (Homo sapiens), sequence (O15520 whole entry, looked up): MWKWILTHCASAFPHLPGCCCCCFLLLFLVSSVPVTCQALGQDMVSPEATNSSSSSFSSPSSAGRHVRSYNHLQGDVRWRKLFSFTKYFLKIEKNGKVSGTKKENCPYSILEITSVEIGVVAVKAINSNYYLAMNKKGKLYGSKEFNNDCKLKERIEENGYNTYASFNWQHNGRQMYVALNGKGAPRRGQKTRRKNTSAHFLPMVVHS
# Epidermal growth factor receptor (Homo sapiens), sequence (P00533 whole entry, looked up): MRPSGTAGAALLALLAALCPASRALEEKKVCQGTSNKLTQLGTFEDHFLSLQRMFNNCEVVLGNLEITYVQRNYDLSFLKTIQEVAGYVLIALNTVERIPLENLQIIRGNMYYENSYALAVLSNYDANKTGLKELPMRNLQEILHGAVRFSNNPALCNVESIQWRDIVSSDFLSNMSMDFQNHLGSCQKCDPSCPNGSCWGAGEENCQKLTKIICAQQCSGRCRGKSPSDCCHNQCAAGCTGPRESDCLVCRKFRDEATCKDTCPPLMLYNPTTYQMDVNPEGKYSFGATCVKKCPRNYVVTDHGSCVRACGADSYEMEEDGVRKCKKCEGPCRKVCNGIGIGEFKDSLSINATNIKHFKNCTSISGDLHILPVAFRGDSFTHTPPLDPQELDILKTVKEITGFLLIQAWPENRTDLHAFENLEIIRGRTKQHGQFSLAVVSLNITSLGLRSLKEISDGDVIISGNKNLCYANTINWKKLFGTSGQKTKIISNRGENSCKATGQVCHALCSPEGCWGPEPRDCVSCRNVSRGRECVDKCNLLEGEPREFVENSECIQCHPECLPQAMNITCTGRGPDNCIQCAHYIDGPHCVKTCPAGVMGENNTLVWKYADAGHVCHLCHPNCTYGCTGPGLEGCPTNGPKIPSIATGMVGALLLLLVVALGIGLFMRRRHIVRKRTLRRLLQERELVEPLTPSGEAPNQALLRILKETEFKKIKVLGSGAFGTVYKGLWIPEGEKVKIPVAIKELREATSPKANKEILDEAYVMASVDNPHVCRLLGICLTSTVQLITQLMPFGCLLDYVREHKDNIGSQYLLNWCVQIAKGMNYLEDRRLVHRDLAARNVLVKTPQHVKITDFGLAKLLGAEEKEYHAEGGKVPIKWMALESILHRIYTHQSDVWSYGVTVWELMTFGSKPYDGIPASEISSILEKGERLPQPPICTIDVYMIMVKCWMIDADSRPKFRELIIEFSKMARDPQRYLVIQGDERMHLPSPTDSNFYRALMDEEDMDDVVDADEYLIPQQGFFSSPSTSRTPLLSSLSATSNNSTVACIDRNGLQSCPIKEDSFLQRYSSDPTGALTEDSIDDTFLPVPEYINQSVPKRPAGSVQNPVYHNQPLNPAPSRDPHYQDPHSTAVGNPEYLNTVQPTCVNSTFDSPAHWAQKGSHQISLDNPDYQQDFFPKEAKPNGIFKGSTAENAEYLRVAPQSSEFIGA
# Torsin-1A-interacting protein 1 (Homo sapiens), sequence (Q5JTV8 whole entry, looked up): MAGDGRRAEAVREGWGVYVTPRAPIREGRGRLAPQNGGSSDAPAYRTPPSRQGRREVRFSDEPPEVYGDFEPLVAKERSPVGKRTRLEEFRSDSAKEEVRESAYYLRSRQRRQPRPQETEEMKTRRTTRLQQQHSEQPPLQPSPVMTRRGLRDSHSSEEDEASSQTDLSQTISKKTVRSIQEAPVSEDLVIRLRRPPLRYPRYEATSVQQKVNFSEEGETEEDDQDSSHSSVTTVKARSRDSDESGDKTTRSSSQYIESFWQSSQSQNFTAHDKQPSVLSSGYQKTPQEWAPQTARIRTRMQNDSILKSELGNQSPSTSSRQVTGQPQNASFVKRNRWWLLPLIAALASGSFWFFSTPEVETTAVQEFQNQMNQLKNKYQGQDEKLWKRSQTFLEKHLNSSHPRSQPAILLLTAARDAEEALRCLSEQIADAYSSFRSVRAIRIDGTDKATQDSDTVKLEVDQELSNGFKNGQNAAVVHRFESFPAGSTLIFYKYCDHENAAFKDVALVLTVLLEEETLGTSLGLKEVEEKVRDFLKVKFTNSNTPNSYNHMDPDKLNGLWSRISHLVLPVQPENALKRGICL
# Follistatin-related protein 3 (Homo sapiens), sequence (O95633 whole entry, looked up): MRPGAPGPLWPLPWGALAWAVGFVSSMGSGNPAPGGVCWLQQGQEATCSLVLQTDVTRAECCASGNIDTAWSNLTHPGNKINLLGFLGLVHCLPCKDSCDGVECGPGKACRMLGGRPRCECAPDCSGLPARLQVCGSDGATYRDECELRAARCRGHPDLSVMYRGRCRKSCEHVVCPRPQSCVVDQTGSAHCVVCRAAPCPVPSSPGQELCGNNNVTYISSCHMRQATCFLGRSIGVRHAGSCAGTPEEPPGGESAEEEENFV
SMILES,composite z-score [1],composite z-score [2],composite z-score [3],z-score [4],composite z-score [5],composite z-score [6],composite z-score [7],composite z-score [8],composite z-score [9],composite z-score [10],composite z-score [11],z-score [12],composite z-score [13],composite z-score [14],composite z-score [15],composite z-score [16],composite z-score [17],composite z-score [18],composite z-score [19],composite z-score [20]
C=C[C@H](C)[C@H](OC(=O)Nc1ccc(OC)cc1)c1ccc(O)c2ccccc12,0.443,-0.26,0.242,-0.632 (inactive),0.111,-0.667,-0.587,0.0608,-0.0641,0.997,-0.942,-3.3,-0.654,-1.38,-0.881,-0.129,-0.0709,-0.0691,0.041,-0.596
CN1C(=O)C2C=CC(C(O)C3=C[C@H]4C[C@@H](C3)C4(C)C)N(Nc3ccc([N+](=O)[O-])cc3[N+](=O)[O-])C2C1=O (stereo not given in full),1.22,1.34,1.07,0.674 (inactive),0.721,1.28,0.21,0.988,-0.446,0.844,1.41,-0.474,0.258,1.72,0.616,0.0194,0.223,0.836,0.975,1.51
NC(=O)[C@@]1(CCS(=O)(=O)c2ccccc2)N=C(c2ccc(OCCCO)cc2)O[C@H]1c1ccccc1,1.28,0.518,0.7,-0.675 (inactive),1.08,0.953,-0.151,-0.437,0.015,0.564,1.49,-2.05,-0.38,1.37,0.699,0.0845,0.396,1.28,1.89,1.42
COc1ccc([Si](C)(C)[C@@H]2[C@@H](CCO)O[C@]3(C(=O)N(Cc4cccc(N(C=O)c5ccccc5)c4)c4ccccc43)[C@H]2C)cc1,0.883,0.0396,0.541,-2.49 (inactive),-0.0644,0.364,-0.222,-0.0339,-0.0116,1.03,-0.179,-4.85,-0.223,1.13,1.09,-0.176,0.0611,-0.0002,0.494,0.956
CCCCCCC#C[Si](O[C@H](c1ccccc1)c1cn([C@H](C)c2ccccc2)nn1)(C(C)C)C(C)C,0.693,-0.167,-0.365,-0.209 (inactive),0.547,0.565,0.483,0.841,1.25,0.327,0.444,-1.57,0.434,-0.193,-0.455,0.0317,-0.138,-0.139,-0.0802,-0.0777
O=C1O[C@H](c2ccccc2)[C@H](c2ccccc2)N2[C@H]1[C@@H](C(=O)Nc1nc3ccccc3s1)[C@]1(C(=O)Nc3ccc(C#CC4=CCCCC4)cc31)[C@H]2c1ccc(OCCO)cc1,0.956,-0.004,0.54,-0.718 (inactive),1,1.3,0.202,0.891,0.779,0.881,0.945,-1.91,0.56,1.36,0.536,-0.176,-0.188,1.37,-0.513,2.12
